Holding throughout (experiment): NCI-60 one-dose screen, 48 h (100 = growth as untreated, 0 = no growth, -100 = all killed)
Holding throughout (details): 10 µM unless noted

In assay [1] the test system is K-562 leukemia.
Assay [2] deals with MDA-MB-231 breast.
For assay [3], the system named is SF-268 CNS.
Assay [4] relates to SF-295 CNS.
Assay [5] deals with SF-539 CNS.
Assay [6] relates to UACC-257 melanoma.
The test system of assay [7] is M14 melanoma.
For assay [8], the system named is HCT-15 colon.
Assay [9] deals with HT29 colon.
Assay [10] relates to SNB-75 CNS.
In assay [11] the test system is SNB-19 CNS.
The test system of assay [12] is U251 CNS.
Assay [13] relates to PC-3 prostate.
Assay [14] concerns SK-MEL-5 melanoma.
Assay [15] concerns LOX IMVI melanoma.
In assay [16] the test system is SK-MEL-28 melanoma.
Assay [17] deals with SK-MEL-2 melanoma.
In assay [18] the test system is RXF 393 renal.
For assay [19], the system named is UACC-62 melanoma.
Assay [20] concerns MALME-3M melanoma.

The source of these data is PubChem BioAssay (NCI).

SMILES strings stand for the structures. About 83,000 compounds went through this panel and 20% of them were active in at least one assay; those are over-represented in the sample as a whole.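 Values shown are percent growth following 48 h exposure of cells in 96-well plates to a single concentration of compound; below 10 was considered active.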 Values without a mark were called inactive. Calls of active or inactive are those of the source.

As for `O=C(/C=C/c1ccc(Cl)cc1)c1ccccc1`, the growth is 66.6% in assay [1]; 119% in [2]; 102% in assay [3]; 94.3% in assay [4]; 103% in assay [5]; 102% in [6]. Further, the growth was 100% in assay [7]; 75.4% in assay [8]; 93.8% in assay [9]; 109% in assay [10]; 101% in [11]; 88.2% in [12]. Moreover, the growth in assay [13] was 97%; in assay [14], 93%; in assay [15] it was 81.1%; in [16], 113%; in [17], 102%.
With `C=C(C)[C@H]1CC/C(C)=C/CC[C@]2(C)O[C@H]2CC/C(C=O)=C\C1O` (stereo partly drawn), the growth in assay [1] was 124%; in [2] it was 92.4%; in assay [18] it was 111%; in assay [3] it was 106%; in assay [5], 106%; in [6] it was 154%. The growth in assay [7] is 115%; in assay [8], 118%; in assay [9], 98.2%; in [10], 106%; in [11], 112%; in assay [12], 103%. The growth is 122% in assay [13]; 94.8% in assay [14]; 106% in assay [19]; 98.1% in assay [15]; 115% in [16]; 1410% in assay [17].
For the compound `CCCOc1ccc2c(c1)CC[C@@H]1[C@@H]2CC[C@@]2(C)[C@H]1CC[C@]2(C)O`, the growth in assay [1] was 1.46% (active); in [2] it was 51.1%; in [18] it was 83.7%; in assay [3], 81.5%; in [4], 58.7%; in assay [5], 67.5%. Further, the growth in assay [6] was 73.8%; in [7], 79.5%; in assay [8], 56.7%; in assay [10], 73.4%; in assay [11], 94.3%; in assay [12], 72%. Also, the growth in assay [14] was 92.7%; in assay [19] it was 95.8%; in [15] it was 65%; in assay [16], 85.3%.
On to `COc1ccc(-c2c3c(nn2-c2ccc(N)cc2)CCc2cnoc2-3)cc1OC`, for which the growth in assay [20] was 106%; in assay [2], 88.5%; in assay [18], 93%; in assay [3], 90.8%; in [4], 85.4%; in assay [5], 94.5%. Besides, the growth in [6] was 112%; in assay [7], 97.8%; in assay [8], 85.6%; in assay [9], 93.6%; in assay [10], 79.4%; in assay [11], 90.3%. Moreover, the growth in assay [12] was 89.1%; in assay [13], 64.3%; in [14] it was 76%; in assay [19], 80%; in assay [15], 86.4%; in [16], 116%. In addition, the growth in [17] was 101%.
On to `NC(N)=NC(N)=NCCCc1ccccc1`, for which the growth in assay [20] was 63.9% [100 µM]; in assay [2] it was 69% [100 µM]; in [18], 72.4% [100 µM]; in assay [3] it was 59.5% [100 µM]; in [4] it was 49.4% [100 µM]; in [5], 66.5% [100 µM]. Moreover, the growth in assay [6] was 62.8% [100 µM]; in assay [7], 76.6% [100 µM]; in assay [8] it was 80.3% [100 µM]; in assay [9] it was 68.2% [100 µM]; in assay [10] it was 57.5% [100 µM]; in assay [11], 77.8% [100 µM]. Moreover, the growth is 83.7% [100 µM] in assay [12]; 52.7% [100 µM] in assay [13]; 28.6% [100 µM] in assay [14]; 88.4% [100 µM] in assay [19]; 57.4% [100 µM] in assay [15]; 97% [100 µM] in assay [16]. The growth in [17] is 70.7% [100 µM].
For the compound `Cc1cc2c(C#N)n3c(c2cc1C)C(=O)C(c1ccccc1)Oc1ccccc1-3` (stereo not drawn), the growth in assay [1] is 12.7%; in assay [2] it was 58.9%; in [3], 35.1%; in [4], 14.8%; in assay [5], 74%; in assay [6] it was 44.7%. Besides, the growth is 36.8% in assay [7]; 16.4% in assay [8]; 18.5% in assay [9]; 15.6% in assay [10]; 35.9% in [11]; 18.3% in [12]. Besides, the growth in assay [13] was 28.3%; in assay [14] it was 22.7%; in assay [15], 20%; in [16], 85.1%; in assay [17] it was 45.2%.
As to `CC(C)(C)c1ccc(S(=O)(=O)O)s1`, the growth in assay [1] is 77%; in assay [2] it was 93.1%; in [18] it was 105%; in [3], 102%; in assay [5], 99.3%; in [6] it was 117%. Besides, the growth in assay [7] is 107%; in assay [8] it was 107%; in assay [9] it was 106%; in assay [10], 92.4%; in assay [11], 95.5%; in assay [12] it was 105%. Besides, the growth in [13] was 52.7%; in [14], 109%; in [19], 93.8%; in assay [15], 102%; in assay [16] it was 112%.
`COc1ccc(/C=C(\C#N)c2ccccc2)cc1`: the growth is 28.8% in assay [1]; 78.4% in assay [2]; 95.2% in [3]; 94.7% in [4]; 87.3% in assay [5]; 85.9% in [6]. Also, the growth is 88.7% in assay [7]; 59.5% in assay [8]; 85.5% in assay [9]; 64.6% in assay [10]; 80.8% in assay [11]; 81.4% in [12]. For the same compound, the growth in [13] was 83.3%; in [14], 81%; in assay [15] it was 89.7%; in assay [16] it was 90.6%.
Consider `O=C(/C(=C/c1ccc([N+](=O)[O-])cc1)c1ccccc1)c1ccccc1`, for which the growth in assay [1] was 3.83% (active); in assay [2], 53.6%; in assay [3], 27.8%; in assay [4], 67.5%; in assay [5], 83%; in assay [6], 41.1%. Besides, the growth was 51.6% in assay [7]; 14.6% in [8]; 44.1% in [9]; 70.6% in [10]; 75.9% in assay [11]; 52.6% in assay [12]. In addition, the growth in assay [13] is 59.1%; in assay [14] it was 43.6%; in assay [15], 5.01% (active); in assay [16] it was 97.9%; in assay [17] it was 24.9%.
In the case of `COc1cc2cn3c4ccc(O)cc4nc(N)c3c2cc1OC`, the growth is 31.2% in assay [20]; 61.6% in assay [2]; 9.93% (active) in assay [18]; 20.8% in assay [3]; 9.44% (active) in assay [4]; -18.3% (active) in [5]. Further, the growth was 6.97% (active) in assay [6]; -9.75% (active) in assay [7]; 31.4% in [8]; 24.3% in assay [9]; 2.21% (active) in assay [10]; 20.5% in assay [11]. Also, the growth was 4.61% (active) in assay [12]; 35.8% in assay [13]; -54.9% (active) in assay [14]; -59.4% (active) in assay [19]; -40.5% (active) in assay [15]; 39% in assay [16]. Also, the growth in assay [17] was 21.2%.
Take `COc1cc(/C=C/C(=O)c2c(-c3ccc(Cl)cc3)nc3sc(C)nn23)cc(OC)c1OC`: the growth in assay [1] was 31.1%; in [2], 72.2%; in [3], 88.6%; in [4], 76.2%; in assay [5], 95.8%; in [6], 81.9%. Further, the growth was 75.8% in [7]; 60.2% in [8]; 86.6% in assay [9]; 77.3% in assay [10]; 90.8% in assay [11]; 76.4% in assay [12]. In addition, the growth in [13] was 53.6%; in assay [14], 20.9%; in [15], 61.6%; in [16], 94%; in [17], 44%.
Take `COC(=O)CCC1=C(CC(=O)OC)C(C)=N/C1=C\c1[nH]c(-c2ccc[nH]2)cc1OC`: the growth in assay [1] is -3.71% (active); in assay [2], -12.2% (active); in assay [18] it was 52.8%; in assay [3], 44.8%; in [4] it was 39.3%; in assay [5] it was 38.8%. Besides, the growth in [6] was 32.5%; in [7] it was 17.2%; in assay [8], 8.89% (active); in [10] it was 12.9%; in [11] it was 69.3%; in assay [12] it was 26.5%. Besides, the growth in [14] is -22.7% (active); in assay [19], -4.87% (active); in assay [15], -48.3% (active); in [16], 56.9%.
Consider `Cn1cc(-c2csc(-c3c[nH]c4ncccc34)n2)c2cc(F)cnc21`, for which the growth in assay [20] is 95.5%; in assay [2] it was 57%; in [18], 59.8%; in assay [3], 91.7%; in assay [4], 74.3%; in assay [5], 90.9%. Further, the growth is 96.2% in [6]; 58.7% in assay [7]; 61.3% in [8]; 90.6% in [9]; 66.2% in [10]; 89% in [11]. For the same compound, the growth in [12] was 83.3%; in assay [13], 69.1%; in assay [14] it was 61.4%; in [19] it was 64.7%; in assay [15], 64.3%; in [16], 96.2%. For the same compound, the growth in assay [17] is 89.7%.
For the compound `COC(=O)CC1=C(C)/C(=C/c2[nH]c(-c3ccc[nH]3)cc2OC)N=C1C`, the growth is -23.6% (active) in assay [1]; -14.3% (active) in assay [2]; 8.29% (active) in assay [18]; 22.7% in [3]; -46.6% (active) in assay [4]; -4.76% (active) in [5]. Also, the growth was -8.53% (active) in assay [6]; 7.46% (active) in [7]; 3.06% (active) in [8]; -38.6% (active) in assay [10]; 32.3% in assay [11]; 5.15% (active) in assay [12]. The growth in assay [14] is -92.8% (active); in [19], -46.5% (active); in assay [15], -57.6% (active); in [16], -3.01% (active).
